Test results taken from PubChem BioAssay (Tox21).
Calls of active or inactive are those of the source. The call rests on the fitted dose curve; in most records, active means well fitted curve in the direction sought with a large enough effect in the repeat runs; inconclusive means weak or mixed curves; inactive means flat fitted curve, though single readings scatter.

Assay: qHTS assay to test for compound auto fluorescence at 460 nm (blue) in HEK293 cell free culture (AID 720681)
Settings: cell-free medium, autofluorescence 405/460 nm (blue); series mostly up to 91.3 µM; fluorescence, % of fluorescent control: at the top concentration
Procedure, shortened: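 Compounds were added to cell-free DMEM with 10% FBS and fluorescence read directly. The blue channel used 405 nm excitation and 460 nm emission, with triamterene as the reference fluorophore.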
On the % scale 0 is the no-effect control and ±100 the full control effect.

Row | SMILES | fluorescence, % of fluorescent control
1 | CCCCCC[C@@H](CCC)C(=O)O | 0.0438% [at 46 µM] (inactive)
2 | CCCCC1CCCCC(=O)O1 (stereo not drawn) | -0.0917% (inactive)
3 | CC1=CCC2C(C1)C2(C)C (stereo not drawn) | 0.0975% (inactive)

Assay: qHTS assay to test for compound auto fluorescence at 535 nm (green) in HEK293 cell free culture (AID 720682)
Settings: cell-free medium, green autofluorescence 485/535 nm, active compounds read high; series mostly up to 91.3 µM; activity change: at the top concentration
Procedure, shortened: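 Cell-free medium (DMEM, 10% FBS) receives compound or DMSO by pintool. Plate read directly at Ex 485/Em 535 nm. Signal converted to fluorescein equivalency.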

Row | SMILES | activity change
4 | CC(=O)OC(C)(C)C | -0.0164% (inactive)
5 | CC(C)(O)c1ccccc1 | -0.0557% (inactive)
6 | OCC(CO)(CO)COCC(CO)(CO)CO | -0.0274% (inactive)
7 | C[C@H](O)C(=O)Nc1c(I)c(C(=O)NC(CO)CO)c(I)c(C(=O)NC(CO)CO)c1I | 0.0506% [at 18.6 µM] (inactive)
8 | CSc1ccc(C=O)cc1 | 0.0086% (inactive)
9 | NCC[C@H](O)C(=O)N[C@@H]1C[C@H](N)[C@@H](O[C@H]2O[C@H](CN)[C@@H](O)[C@H](O)[C@H]2O)[C@H](O)[C@H]1O[C@H]1O[C@H](CO)[C@@H](O)[C@H](N)[C@H]1O | -0.0392% [at 46 µM] (inactive)
10 | CCN1CCN(c2cc3c(cc2F)c(=O)c(C(=O)O)cn3C2CC2)CC1 | -0.0036% [at 46 µM] (inactive)
11 | CCCCCCCCCCCCCCC | 0.108% (inactive)
12 | C/C=C1\C(=O)C[C@H]2[C@@H]3CCC4=CC(=O)CC[C@]4(C)[C@H]3CC[C@]12C | -0.0845% [at 46 µM] (inactive)
13 | c1cc(CN2CCCCC2)cc(OCCCNc2nc3ccccc3s2)c1 | 0.0098% [at 46 µM] (inactive)
14 | CC(C)(C)N(CCO)CCO | 0.103% [at 95.7 µM] (inactive)
15 | COc1cc(C)cc(O)c1 | -0.0011% (inactive)
16 | COc1ccc(NC(C)=O)cc1 | 0.0148% [at 95.7 µM] (inactive)
17 | CC(=O)c1ccc(C)cc1 | 0.0236% (inactive)
18 | COC(C(=O)O)c1ccccc1 (stereo not drawn) | 0.0345% (inactive)
19 | COc1ccc(COC=O)cc1 | -0.0247% (inactive)
20 | CCCCC=O | -0.0234% (inactive)
21 | C#CC(O)CCCCC (stereo not drawn) | 0.0637% (inactive)

Row | SMILES | activity change
22 | COc1cc(CCC(C)=O)ccc1O | -0.0492% (inactive)
23 | NC(N)=NS(=O)(=O)c1ccc(N)cc1 | 0.0753% [at 18.6 µM] (inactive)
24 | NC(=O)c1ncn([C@@H]2O[C@H](CO)[C@@H](O)[C@H]2O)c1O | 0.031% [at 46 µM] (inactive)
25 | NC(=S)Nc1cccc2ccccc12 | 0.0539% [at 3.72 µM] (inactive)
26 | CC(=O)NC(Cc1ccccc1)C(=O)O (stereo not drawn) | 0.0736% [at 46 µM] (inactive)
27 | CC(C)(O)Cc1ccccc1 | 0.013% (inactive)
28 | Cc1ccccc1Br | 0.0065% (inactive)
29 | CC12CCC(CC1=O)C2(C)C (stereo not drawn) | -0.0795% (inactive)
30 | C=C(C)C1CC=C(C)C(O)C1 (stereo not drawn) | -0.0543% (inactive)
31 | CC1CCN(CCCC(=O)c2ccc(F)cc2)CC1 | 0.0521% [at 46 µM] (inactive)
32 | C1CCCCCCCCCCC1 | 0.0049% [at 18.6 µM] (inactive)
33 | COC(=O)[C@H]1[C@H]2C[C@@H]3c4[nH]c5cc(OC)ccc5c4CCN3C[C@H]2C[C@@H](OC(=O)COc2ccc(OC)cc2)[C@@H]1OC | 0.337% [at 46 µM] (inactive)
34 | CC1=CC(=O)CCC1 | -0.0286% (inactive)
35 | CCOC(=O)[C@H](CCc1ccccc1)N[C@@H](C)C(=O)N1CCC[C@H]1C(=O)O | -0.0341% [at 46 µM] (inactive)
36 | CCCCCC[C@@H](CCC)C(=O)O | 0.0165% [at 46 µM] (inactive)
37 | CCCCC1CCCCC(=O)O1 (stereo not drawn) | 0.0727% (inactive)
38 | CC1=CCC2C(C1)C2(C)C (stereo not drawn) | 0.0899% (inactive)
